Data: PubChem BioAssay (Tox21)
Values joined by “and” are separate entries in the source; they are usually repeats but may differ in a detail not shown here. Equal values may be shown once. Records with an inconclusive call do not appear. A call without a number means that no potency is given here. The source holds several records for some structures; these can differ, active in one and inactive in another. Active and inactive are the calls of the source. Calls come from the whole dose curve.

Target: 5-hydroxytryptamine receptor 2A (Homo sapiens) (UniProt P28223)
Sequence (P28223 whole entry, looked up): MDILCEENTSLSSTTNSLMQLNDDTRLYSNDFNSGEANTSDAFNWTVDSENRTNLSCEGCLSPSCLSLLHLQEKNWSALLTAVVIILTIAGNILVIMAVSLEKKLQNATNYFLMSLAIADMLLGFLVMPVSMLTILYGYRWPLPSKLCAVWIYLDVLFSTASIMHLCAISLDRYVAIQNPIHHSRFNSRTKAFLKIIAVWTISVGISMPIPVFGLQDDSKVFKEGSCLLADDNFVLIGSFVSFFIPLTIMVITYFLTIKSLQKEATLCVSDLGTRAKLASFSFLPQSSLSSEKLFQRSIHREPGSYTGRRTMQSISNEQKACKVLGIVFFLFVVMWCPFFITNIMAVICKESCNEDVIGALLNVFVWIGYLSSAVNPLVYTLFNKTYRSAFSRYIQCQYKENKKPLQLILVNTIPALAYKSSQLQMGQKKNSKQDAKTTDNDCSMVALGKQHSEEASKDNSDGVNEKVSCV
Assay: 5-hydroxytryptamine receptor 2A (HTR2A) small molecule antagonists, cell-based qHTS assay (AID 1963586); note: nearly all actives have a fitted effect of over 45% in size
Method in brief: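 Antagonist-mode intracellular calcium assay: DOI (4 nM) added after 5 min compound pre-incubation at room temperature to dye-loaded HTR2A-CHO cells. Fluorescence followed for 3 min, sampled every second.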
Potency is the fitted concentration of half-maximal effect.

Compound: CCc1cccc(O)c1
- Potency: inactive

Compound: CCCCCCCCCCCCCCCC(=O)OC(C)C
- Potency: inactive

Compound: O=C(O)c1[nH]n(-c2ccc(S(=O)(=O)O)cc2)c(=O)c1N=Nc1ccc(S(=O)(=O)O)cc1
- Potency: inactive

Compound: Nc1nc2ncc(CNc3ccc(C(=O)N[C@@H](CCC(=O)O)C(=O)O)cc3)nc2c(=O)[nH]1
- Potency: inactive

Compound: C=CN1CCCC1=O
- Potency: inactive

Compound: CCCCCCCCCCCCOC(=O)c1cc(O)c(O)c(O)c1
- Potency: inactive

Compound: CCN(CCN)c1cccc(C)c1
- Potency: 530 nM (active)

Compound: C[Si](C)(C)N[Si](C)(C)C
- Potency: inactive

Compound: CCCc1c(OCCCCc2nn[nH]n2)ccc(C(C)=O)c1O
- Potency: inactive

Compound: O=C(O)CCCCCCCC(=O)O
- Potency: inactive

Compound: COc1cc(C=O)ccc1O
- Potency: inactive

Compound: CCO[Si](CCCN)(OCC)OCC
- Potency: inactive

Compound: CC(=O)OC(C)C
- Potency: inactive

Compound: O=C(c1cc(O)c(O)c(O)c1)c1ccc(O)c(O)c1O
- Potency: inactive

Compound: CCCCCCCCCCCCc1ccccc1
- Potency: inactive

Compound: CC1(C)C(=O)N(Cl)C(=O)N1Cl
- Potency: inactive

Compound: O=[Se](O)O
- activity, negative = inhibition: 3.34% [at 12.7 µM] (inactive)

Compound: CCCOC(=O)NCCCN(C)C
- Potency: inactive

Compound: c1ccc2c(c1)ccc1ccccc12
- Potency: inactive

Compound: Cc1ccc(C)c(C)c1
- Potency: inactive

Compound: Cc1cccc2ccccc12
- Potency: inactive

Compound: CCCCCCCCCCCCCC[N+](C)(C)Cc1ccccc1
- Potency: 1.2 µM (active) and 4.1 µM (active) and inactive

Compound: NC(=O)/N=N/C(N)=O
- Potency: inactive

Compound: CN(C)CCOC(C)(c1ccccc1)c1ccccn1 (configuration not stated)
- Potency: inactive

Compound: CCCCC/C=C\C/C=C\CCCCCCCC(=O)O
- Potency: inactive

Compound: NC(N)=S
- Potency: inactive and 37.5 µM (active)

Compound: CC(=O)c1ccccn1
- Potency: inactive

Compound: O=c1[nH]nnc2ccccc12
- Potency: inactive

Compound: OCCOCCOCCO
- Potency: inactive

Compound: COC(C)COC(C)COC(C)CO (configuration not stated)
- Potency: inactive

Compound: OCc1ccc(Cl)cc1Cl
- Potency: inactive

Compound: c1ccc2[nH]cnc2c1
- Potency: inactive

Compound: FC(F)(F)c1ccc(Cl)c(Cl)c1
- Potency: inactive

Compound: CCOC(=O)C(C#N)=C(c1ccccc1)c1ccccc1
- Potency: inactive

Compound: NC(=O)NC1NC(=O)NC1=O (configuration not stated)
- Potency: inactive

Compound: O=C1CCCCCCCCCCC1
- Potency: inactive

Compound: C=C(C)C(N)=O
- Potency: inactive

Compound: NC(=O)N/N=C/c1ccc([N+](=O)[O-])o1
- Potency: inactive

Compound: CCCCNC(=O)NS(=O)(=O)c1ccc(N)cc1
- Potency: inactive

Compound: OCC1CCCO1 (configuration not stated)
- Potency: inactive

Compound: COCN(COC)c1nc(N(COC)COC)nc(N(COC)COC)n1
- Potency: inactive

Compound: COCCOCCOCCO
- Potency: inactive

Compound: Clc1ccccn1
- Potency: inactive

Compound: CC(=O)OCc1ccc2c(c1)OCO2
- Potency: inactive

Compound: OCC(O)CS (configuration not stated)
- Potency: inactive

Compound: Nc1cccc(C(F)(F)F)c1
- Potency: inactive

Compound: CC(=O)OC/C=C(C)/C=C/C=C(C)/C=C/C1=C(C)CCCC1(C)C
- Potency: inactive

Compound: CCCC(O)C(CC)CO (configuration not stated)
- Potency: inactive

Compound: CCN1CCCC1=O
- Potency: inactive

Compound: Brc1nc2ccccc2s1
- Potency: inactive

Compound: CC1=C(/C=C/C(C)=C/C=C/C(C)=C/CO)C(C)(C)CCC1
- Potency: inactive

Compound: CC(C)OB(OC(C)C)OC(C)C
- Potency: inactive

Compound: OC1CCCCC1
- Potency: inactive

Compound: COC(=O)c1ccccc1
- Potency: inactive

Compound: CSc1ccc(Cl)cc1
- Potency: inactive

Compound: COc1ccc(C(=O)c2ccccc2O)c(O)c1
- Potency: inactive

Compound: CC1=CC(=O)CC(C)(C)C1
- Potency: inactive
